Measurements taken from PubChem BioAssay AID488832 (National Center for Advancing Translational Sciences (NCATS), 2010).
Records with an inconclusive call do not appear. Active and inactive are the calls of the source. Calls follow the shape of the dose curve; as a rule, active = well fitted activation curve with a large enough effect; inconclusive = small, poorly fitted or top-dose-only effect; inactive = no such curve, though single readings can be large or run the other way.

Test: Confirmation Concentration-Response Assay for Enhancers of SMN2 Splice Variant Expression for Further Probe SAR
Conditions: HEK293 SMN2 exon7-luciferase splicing reporter, luminescence, 30-36 h; series mostly up to 46.1 µM; activity, positive = activation: at the top concentration
Description: NIH Chemical Genomics Center [NCGC] NIH Molecular Libraries Probe Production centers Network [MLPCN] MLPCN Grant: R03 MH084179-01 Assay Submitter (PI): Elliot Androphy NCGC Assay Overview: Spinal muscular atrophy (SMA) is caused by insufficient levels of the survival motor neuron protein SMN. The SMN locus on chromosome 5q13 contains two inverted copies of SMN called SMN1 and SMN2 which are 99% identical at the amino acid level. SMN1 is a fully functional protein and SMN2 skips exon 7 90% of the time. Skipping of exon 7 produces non-functional protein product. 10% of the SMN2 protein includes exon 7 and is fully functional. In the SMA disease state, mutations in the SMN1 locus are the cause of the disease state. Because only 10% of SMN2 is of the fully functional form, it is not sufficient to overcome the deficiency produced by the loss of the SMN1 product. A therapy that either increase the amount of SMN2 product made or to increase the inclusion of exon 7 has been proposed for the treatment of SMA. We have designed an assay to identify small molecules that can increase the amount of functional SMN2 product by appending a luciferase reporter gene after the native SMN2 gene, such that inclusion of exon 7 in the expressed product places the luciferase sequence in frame, thus generating functional luciferase enzyme.
NCGC Assay Protocol Summary: This screen utilizes a luciferase reporter gene assay, combining the promoter with the major portion of the native SMN2 cDNA (exons 1 -7, intron 8 , exon 8 fused to luciferase) stably expressed in HEK293 cells. Compounds that increase luciferase signal presumably enhance expression of the functional SMN2 splice variant. Passaging media contained DMEM w/ glutamax (+phenol red) 10% FCS, 1x pen/strep, 200 ug/ml hygro, 1x sodium pyruvate. Assay media contained DMEM w/ glutamax (-phenol red) 10% FCS, 1x pen strep, 1x pyruvate Sequence, Parameter, Value, Description (1) Cells, 5 uL, 2000 cells/well, 1536 TC treated White solid bottom plate (2) Time, 10-12 hours, 37C 5% CO2 (3) Compound, 23 nl, MLSMR Library (4) Control Compound, 23 nL, Sodium butyrate st 4.5mM (final) conc (5) Time, 30-36 hours, 37C 5% CO2 (6) Reagent, 3 ul, One Glo (TM) from Promega (7) Time, 5-15 minutes, Room temp (8) Detector, Viewlux: luminescent read, 60 second integration, high speed 2x binning Keywords: Spinal muscular atrophy, SMA, SMN2, high throughput screening, MLSMR, MLPCN, NIH Roadmap, qHTS and NCGC

Potency, active:
CSc1ccc(-c2cnc(N3CCC(C(N)=O)CC3)s2)cc1 0.031 µM
CN(C)c1cccc(-c2nc(N3CCC(C(N)=O)CC3)ncc2F)c1 0.345 µM
NC(=O)C1CCN(c2nc(-c3ccc(N4CCCCC4)nc3)cs2)CC1 3.45 µM
Brc1ccc(-c2csc(N3CCC(c4nn[nH]n4)CC3)n2)cc1 17.3 µM
NC(=O)C1CCN(c2nccc(-c3ccc(Br)cc3)n2)CC1 0.244 µM
NC(=O)C1CCN(c2ncc(-c3ccc4c(c3)OCCCO4)s2)CC1 0.0307 µM
NC(=O)C1CCN(c2ncc(-c3ccc4c(c3)OCCO4)s2)CC1 0.0867 µM
CCOC(=O)C1CCN(c2ncc(-c3ccc4c(c3)OCCCO4)s2)CC1 0.0274 µM
NC(=O)C1CCN(c2nc(-c3ccccc3[N+](=O)[O-])cs2)CC1 15.4 µM
CC(=O)C1CCN(c2ncc(-c3cccc(N(C)C)c3)s2)CC1 2.74 µM
CN(C)c1cccc(-c2nccc(N3CCC(C(N)=O)CC3)n2)c1 12.2 µM
NC(=O)C1CCN(c2nc(-c3ccc4c(c3)OCO4)cs2)CC1 1.37 µM
Cc1cccc(-c2csc(N3CCC(C(N)=O)CC3)n2)c1 15.4 µM
CC(C)Oc1cccc(-c2cnc(N3CCC(C(N)=O)CC3)s2)c1 0.0688 µM
NC(=O)C1CCN(c2nccc(-c3ccc4c(c3)OCCO4)n2)CC1 1.09 µM
NC(=O)C1CCN(c2nc(-c3cccc4sc5ccccc5c34)cs2)CC1 13.7 µM
O=C(Nc1ccccc1)C1CCN(c2ncc(-c3ccc4c(c3)OCCCO4)s2)CC1 0.0487 µM
NC(=O)C1CCN(c2nc(-c3ccc(C(F)(F)F)cc3)cs2)CC1 0.867 µM
CC(C)Oc1ccc(-c2csc(N3CCC(C(N)=O)CC3)n2)cc1 3.87 µM
NC(=O)C1CCN(c2ncc(-c3ccc4c(c3)OCO4)s2)CC1 0.0487 µM
NC(=O)C1CCN(c2ncc(-c3cccc(N4CCCCC4)c3)s2)CC1 1.09 µM
CNC(=O)C1CCN(c2nc(-c3ccc(Br)cc3)cs2)CC1 4.87 µM
CC(C)Oc1cccc(-c2ccnc(N3CCC(C(N)=O)CC3)n2)c1 0.154 µM
O=C(O)C1CCN(c2ncc(-c3ccc4c(c3)OCCCO4)s2)CC1 0.0087 µM
NC(=O)C1CCN(c2nc(-c3ccc(OC(F)(F)F)cc3)cs2)CC1 3.07 µM
COc1cccc(-c2csc(N3CCC(C(N)=O)CC3)n2)c1 1.09 µM
CN(C)c1cccc(-c2cc(N3CCC(C(N)=O)CC3)ncn2)c1 4.87 µM
CN(C)c1cccc(-c2cnc(N3CCC(C(N)=O)CC3)nc2)c1 0.547 µM
CC(C)Oc1cccc(-c2csc(N3CCC(C(N)=O)CC3)n2)c1 0.688 µM
CC(C)(C)c1ccc(-c2csc(N3CCC(C(N)=O)CC3)n2)cc1 2.74 µM
NC(=O)C1CCN(c2nc(-c3ccccc3)cs2)CC1 3.07 µM
CN(C)c1cccc(-c2ccnc(N3CCC(C(N)=O)CC3)n2)c1 0.688 µM
CCOc1ccc(-c2csc(N3CCC(C(N)=O)CC3)n2)cc1 3.07 µM

activity, positive = activation, inactive:
NC(=O)C1CCN(c2ncc(Br)s2)CC1 -13%
NC(=O)C1CCN(c2nc(-c3ccc(N)cc3)cs2)CC1 4.35%
O=C(c1ccccc1)N1CCN(c2nc(-c3ccc(Br)cc3)cs2)CC1 -42.8%
Nc1nc(N)c2c(OCC3CCN(Cc4ccccc4F)CC3)cccc2n1 -92.9%
O=C(NCCCCc1ccccc1)C1CCN(c2nc(-c3ccc(Br)cc3)cs2)CC1 4.35%
CC(=O)NC1CCN(c2nc(-c3ccc(Br)cc3)cs2)CC1 -49.7%
CC(C)(C)OC(=O)NC1CCN(c2nc(-c3ccc(Br)cc3)cs2)CC1 -21.7%
